From PubChem BioAssay
Most compounds without a hit are left out; they make up all but 12% or so of the library.
HP1b chromo inh – inhibitors of HP1-beta chromodomain binding to methylated histone tails. P83916. AlphaScreen HP1-beta / biotin-H3K9me3 peptide binding. Potency, µM (series often up to 114 µM), usual class: inhibitors. 390,000 compounds, 0.56% hits. AID 540317; note: nearly all actives have a fitted effect of over 70% in size
Target sequence (P83916 whole entry, looked up): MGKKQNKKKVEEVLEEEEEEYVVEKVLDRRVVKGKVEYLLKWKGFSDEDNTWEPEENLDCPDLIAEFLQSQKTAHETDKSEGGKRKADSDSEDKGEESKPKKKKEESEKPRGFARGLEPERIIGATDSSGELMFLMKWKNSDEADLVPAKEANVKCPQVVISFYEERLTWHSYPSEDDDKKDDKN
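Compound inhibition of the preformed complex between 50 nM HP1-beta and 50 nM biotinylated H3K9me3 peptide was read by AlphaScreen. Buffer was PBS pH 7.4 with 0.01% Tween-20. Incubations ran 30 min at room temperature, with 10 ug/mL donor/acceptor beads.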
G9a block – blocks human histone lysine methyltransferase G9a | Potency, µM (titrated, usually from 102 µM), usual class: inhibitors | G9a H3K9 monomethylation, AlphaScreen, 2 h | 350,000 compounds, 8.8% hits | Q96KQ7; note: nearly all actives have a fitted effect of over 75% in size
Target sequence (Q96KQ7 913-1193 limits assumed): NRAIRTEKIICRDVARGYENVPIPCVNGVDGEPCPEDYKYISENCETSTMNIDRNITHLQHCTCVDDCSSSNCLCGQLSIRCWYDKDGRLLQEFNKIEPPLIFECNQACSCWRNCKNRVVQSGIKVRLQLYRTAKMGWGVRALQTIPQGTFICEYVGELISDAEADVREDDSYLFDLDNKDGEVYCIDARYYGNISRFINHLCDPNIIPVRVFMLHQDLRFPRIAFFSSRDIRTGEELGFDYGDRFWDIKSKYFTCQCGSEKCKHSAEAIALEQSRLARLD
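G9a (20 nM) was preincubated 15 min with compound, then reacted 2 h at room temperature with 500 nM biotin-H3K9 peptide and 20 µM SAM. Monomethyl-H3K9 detected by AlphaScreen using anti-H3K9me1 antibody.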
L3MBTL1 block – L3MBTL1 (human) inhibition; Q9Y468; AlphaScreen L3MBTL1–H3K9me1 peptide binding; Potency, µM (series often up to 57.1 µM), most hits filed as inhibitors; 230,000 compounds, 0.66% hits; note: nearly all actives have a fitted effect of over 60% in size
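Displacement of a biotinylated histone H3(1-15) peptide monomethylated at Lys9 (75 nM) from L3MBTL1 (50 nM) was measured by AlphaScreen after a 30 min room-temperature compound incubation; cefsulodin titration served as intraplate control.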
BAZ2B inh – blocks human BAZ2B; Q9UIF8; AlphaScreen BAZ2B-H3K14Ac peptide displacement; Potency, µM (highest dose often 114 µM), hits mostly inhibitors; 360,000 compounds, 4.4% hits; AID 504333; note: nearly all actives have a fitted effect of over 60% in size
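AlphaScreen luminescence quantifies BAZ2B engagement of H3K14Ac peptide; the protein and biotinylated peptide are both at 50 nM final, buffer PBS pH 7.4 with 0.01% Tween-20, all steps at room temperature.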
JMJD2A Tudor inh – inhibitors of human JMJD2A Tudor domain; O75164; AlphaScreen JMJD2A-Tudor / H3K4me3 peptide binding; Potency, µM (series often up to 114 µM), usual class: inhibitors; 390,000 compounds, 4.4% hits; AID 504339; note: nearly all actives have a fitted effect of over 50% in size
Sfp PPTase inh – blocks B. subtilis Sfp PPTase activity; Q9F4F7; Potency, µM, most hits filed as inhibitors; Biochemical Sfp PPTase activity, qHTS; 310,000 compounds, 3.5% hits;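 note: the enzyme is Sfp with the accession as filed and its product quenches rhodamine fluorescence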
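Fluorescence-quenching assay: 15 nM Sfp-PPTase preincubated 15 min at room temperature with compound, then 5 uM rhodamine-CoA and 12.5 uM BHQ-2-labelled YbbR peptide added. Fluorescence (ex 525/em 598 nm) read at start and after 30 min; difference gives rate.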
Numbers stand for hits; – = inactive; ? = inconclusive; · = no result shown; ! = not confirmed by another sample; [ ] = remark or other dose. Calls come from the whole dose curve; as a rule, active = well fitted curve in the direction sought with a large enough effect; inconclusive = small, poorly fitted or top-dose-only effect, or another doubt; inactive = no such curve, though single readings can be large; an effect the other way counts as inactive or inconclusive.

SMILES | HP1b chromo inh | G9a block | L3MBTL1 block | BAZ2B inh | JMJD2A Tudor inh | Sfp PPTase inh
NS(=O)(=O)c1ccc(CCNc2nc(CN3CCOCC3)nc3sc4c(c23)CCC4)cc1 | – | 13µM | – | – | – | –
COP1(=O)CC(O)C(O)C(COCc2ccccc2)O1 (configuration not stated) | – | · | · | · | – | –
O=S(=O)(Nc1nc2ccccc2nc1N1CCc2ccccc2C1)c1ccc(Br)cc1 | – | 8.91µM | – | – | – | –
O=C(CSc1ccc(F)cc1)NCC1(N2CCOCC2)CCCCC1 | – | – | – | – | – | ·
COc1ccc2ccc(O)c(CN3CCN(S(=O)(=O)c4cc([N+](=O)[O-])ccc4C)CC3)c2c1 | – | 1.26µM | – | – | – | ·
Cn1c(=O)c2[nH]c(Cc3cccc(O)c3)nc2n(C)c1=O | – | · | · | · | – | ·
CCOc1cc(/C=C(\C#N)C(=O)Nc2ccccn2)ccc1O | – | 44.7µM | · | – | – | –
COc1ccc2c(c1O)Cc1ccccc1C2=O | – | ? | – | ? | ? | 45µM
CCCC(=O)Nc1ccc(C(=O)n2ccc(C)n2)cc1 | – | –[0.501 µM] | – | – | – | –
N#Cc1nc(Nc2ccc(C(F)(F)F)cc2)nc(NC2CCCC2)n1 | · | · | · | · | – | ·
COc1ccccc1NC(=O)CSC1=Nc2ccccc2C2=NC(CC(=O)NCc3ccc4c(c3)OCO4)C(=O)N12 (configuration not stated) | – | – | · | – | – | ·
Cc1ccc(/C=C/C(=O)N2CC(C)CC(C)C2)o1 (configuration not stated) | ? | 8.9µM | – | – | 50µM | 16µM
Oc1ccc(N=Cc2ccc(O)c(O)c2)cc1 | ? | 1.26µM | 8.91µM | 44.7µM | 56.2µM | 44.7µM
CSc1cccc(NC(=S)N2CCC(N(C)C3CCCCC3C)CC2)c1 (configuration not stated) | – | 50.1µM | · | ? | – | –
NC(=O)c1c(NC(=O)Cc2cccs2)sc2c1CCC2 | – | –[12.7 µM] | – | – | – | –
c1ccc(-c2cc(N3CCOCC3)nc3ccccc23)cc1 | – | 4.5µM | · | 50µM | 3.2µM | 56µM
O=C(O)Cc1ccc(-n2cccc2)cc1 | 25µM | 20µM | · | 8.9µM | 40µM | –
O=C1c2cccc3cccc(c23)C(=O)C1(O)O | – | · | · | · | 44.7µM | ·
CC(C)C(=O)Nc1sc2c(c1C#N)CCCCC2 | – | – | – | – | – | 32µM
CC1CN(C(=O)N2CCC(C(=O)NCc3cccs3)CC2)c2cc(Cl)ccc2O1 (configuration not stated) | ? | ? | · | ? | – | ·
CC/C(=N/Nc1ccccc1)c1cnnc(-c2ccccc2)n1 | – | 7.1µM | – | – | – | –
CC(=O)C(=Nc1ccc(Cl)cc1Cl)NNc1cccc(Cl)c1 | ? | ? | · | 14µM | 56µM | –
CC1(CCc2ccccc2)NC(=S)N(c2ccc(Cl)cc2)N1 (configuration not stated) | – | 10µM | – | 79µM | ? | –
COc1cccc2c(=O)c(C(=O)O)c[nH]c12 | – | 22µM | · | ? | 79µM | –
CC(C)C(C(=O)O)N1C(=O)/C(=C/C=C/c2ccco2)SC1=S (configuration not stated) | ? | 3.5µM | 1.8µM | 4.5µM | 3.5µM | 20µM
SMILES | HP1b chromo inh | G9a block | L3MBTL1 block | BAZ2B inh | JMJD2A Tudor inh | Sfp PPTase inh
CN(C)CCNC(=O)c1ccc2c(=O)n(Cc3ccc(Cl)cc3)c(=S)[nH]c2c1 | – | ? | · | ? | – | ?
NCCCCCN | · | · | · | · | · | –
Cc1ccccc1-c1n[nH]c(=S)n1/N=C/C=C/c1ccco1 | – | 2.24µM | ? | 44.7µM | 17.8µM | –
CC(=O)c1cc2c(cc1NC(=O)c1cnn(-c3ccc(C)cc3)c1-n1cccc1)OCO2 | – | – | · | – | – | ·
Cc1cc(=O)oc(C)c1C(=O)N[C@@H](Cc1ccccc1)C(=O)O | – | – | · | – | – | –
CN1CCN(C(CNS(=O)(=O)c2ccc(Br)cc2)c2ccc3c(c2)OCO3)CC1 (configuration not stated) | – | 79.4µM | – | – | – | ·
COc1ccc(-c2ccc(-c3noc(-c4ccco4)n3)c(OC)n2)cc1 | – | – | – | – | – | –
Cc1ccc(S(=O)(=O)n2cc(-c3ccccc3)c3ccccc32)cc1 | – | –[0.501 µM] | – | – | – | ·
COc1cccc(C2c3cc4c(cc3OC(N3CCOCC3)C2C)OCO4)c1O (configuration not stated) | ? | · | · | · | 40µM | ·
Fc1ccc2ncc3c(-c4ccccc4)n[nH]c3c2c1 | – | – | · | ? | ? | ·
O=C(c1ccccc1)c1coc2ccc(O)c(Cl)c12 | – | ? | ? | – | – | ?
O=C(CN1C(=O)C2CC=CCC2C1=O)Nc1nccs1 (configuration not stated) | – | –[12.7 µM] | · | – | – | –
CCCCCCCCCCCCCC(=O)N[C@@H](C)[C@H](O)c1ccccc1 | · | – | · | · | · | –
CCc1ccccc1NC(=O)c1cc(-c2ccc(OC)cc2)on1 | – | – | · | – | – | –
Cc1ccc([N+](=O)[O-])cc1S(=O)(=O)NCCc1cn2ccccc2n1 | – | · | · | – | – | –
N#CC(c1nc2ccccc2nc1N1CCCC1)S(=O)(=O)c1cccs1 (configuration not stated) | – | 13µM | – | – | ? | 50µM
CCn1c2c(c(=O)n3ncc(C(=O)Nc4ccc(OC(F)(F)F)cc4)c13)CN(Cc1ccc(OC)cc1)CC2 | – | 13µM | · | – | – | ·
COc1ccc(-c2nc(-c3ccccc3)c(-c3cc([N+](=O)[O-])ccc3C)[nH]2)cc1OC | ? | ? | · | 44.7µM | –[11.4 µM] | –
COc1ccc(NC2(c3ccc(Cl)cc3)C(=O)c3ccccc3C2=O)cc1 | 14µM | 28µM | – | 14µM | 56µM | –
CC(=O)Nc1ccc(S(=O)(=O)NC2=C(N3CCN(c4ccc(F)cc4)CC3)C(=O)c3ccccc3C2=O)cc1 | 25µM | 2.8µM | · | 22µM | 22µM | –
O=C(O)c1ccccc1/C=N/n1c(C2CCCCC2)n[nH]c1=S | – | 22µM | · | – | 7.9µM | –
COc1cccc(C(=O)N2N=C(c3cccc(OC)c3)CC2(O)C(F)(F)F)c1 (configuration not stated) | – | – | – | – | – | –
NCCOB(c1ccccc1)c1ccccc1 | · | –[2.33 µM] | · | · | · | 56.2µM!
CCc1nnc(NS(=O)(=O)c2ccc(NC(=S)NC(=O)/C=C/c3ccc([N+](=O)[O-])cc3)cc2)s1 | – | 35.5µM | · | ? | – | –
CCc1ccc(-c2nc(CS(=O)CC(=O)NC3CCCCCC3)c(C)o2)cc1 (configuration not stated) | – | · | · | – | – | 50.1µM
CC(=O)C1=C(O)C(=O)N(c2ccc(Br)cn2)C1c1ccc(F)cc1 (configuration not stated) | – | · | – | 56.2µM | 1.12µM | ?
